From PubChem BioAssay (EPA / NIEHS)
Calls of active or inactive are those of the source. How the source made its calls: active means hit-call score of the fitted dose curve at least 0.9, where 1 is the maximum; inactive means score below 0.9.

Read-out: Pro-epidermal growth factor (Homo sapiens) (UniProt P01133)
Assay: LTEA_HepaRG_EGF: Life Technologies and Expression Analysis (LTEA) Assay for Epidermal growth factor (EGF) using HepaRG (AID 2283489)
Details: mRNA level, 48 h; actives raise or lower the signal
Description: LTEA_HepaRG is a cell based, multiplexed-readout assay that uses HepaRG, a human liver cell line, with measurements taken at 48 hours after chemical dosing on a 96-well plate.LTEA_HepaRG_EGF is one of 102 assay component(s) measured in the LTEA HepaRG cell culture assay. It is a marker of Cell proliferation, survival, death.Data from the assay component LTEA_HepaRG_EGF was analyzed into 1 endpoint. This assay endpoint, LTEA_HepaRG_EGF, was analyzed with bidirectional fitting relative to DMSO as the negative control and baseline of activity. Using a type of inducible reporter, measures of mRNA induction for gain or loss-of-signal activity can be used to understand regulation of transcription factor activity. To generalize the intended target to other relatable targets, this assay endpoint is annotated to the growth factor intended target family, where the subfamily is EGF-like domain.
A total of 1060 chemcials from the ToxCast library were tested in eight-point concentration-response experiments. Cell culture and cytotoxicity assays were conducted at Thermo Fisher Scientific's Custom Services facility (Madison, WI). A single lot of human HepaRG cells (Thermo Fisher Scientific, Frederick, MD) was used for the cell culture experiments. 96-well format collagen type I coated plates of human HepaRG cells were prepared using established methods. Briefly, cryopreserved HepaRG cells were thawed, plated at a density of approximately 100,000 cells/well in HepaRG Thaw, Plate, and General Purpose media (HPRG770, Thermo Fisher Scientific), and incubated for 48 hours. 0.5% DMSO was selected as vehicle control to balance the requisite need of DMSO in HepaRG cultures to maintain differentiation (for example, baseline metabolism, proportions of hepatocytes vs. cholangiocytes), while enabling further hepatic receptor pathway activation (for example, PXR and CAR) in response to chemical exposure. 48 hours after plating, the culture medium was replaced with HepaRG Serum-Free Incudtion Media. Cells were exposed to each test chemical in duplicate and maintained in CO2 incubators for another 48 hours. Chemical plates were thawed to room temperature and 200x concentrations of treatment groups were prepared. 8-point conentration-reponse curves were made with the highest exposure at 100 uM, followed by half-log dilutions, all in 0.5% DMSO. Each test plate contained variouse controls, induction positive controls (1mM phenobarbital), cytotoxicity positive controls ([…] aflatoxin B1), vehicle controls (0.5% DMSO), and total lysis controls (0.5% DMSO). Cell morphology images were taken using an Essen IncuCyte FLR automated microscope, with six 96-well plates imaged in about 24 minutes. Images were captured and exported and JPEG files. Spent culture media was transfered to black-well plates for the LDH assay, and remaining media was sorted at -80 C for later use. Cells were treated with RLT buffer and frozen until shipped for gene expression analysis. Total RNA was isolated from the cell suspension in 75 uL of Buffer RLT (Qiagen, Germantown, MD 20874) by Quintiles/Expression Analysis (Durham, NC) using a custom isolation procedure. Total RNA from each plate well was transferred to a preamplification plate. Fluidigm's 96.96 Dynamic ArrayTM (Fluidigm, Amsterdam, the Netherlands) technology was used for gene expression analyses by quantitative reverse transcription polymerase chain reaction (qRT-PCR, performed by Quintiles/Expression Analysis, Durham, NC)89. Standard TaqManTM Assays (Applied Biosystems/ThermoFisher Scientific, Foster City, CA) were used to assess the expression of 93 genes selected based on their selectivity and sensitivity to important hepatic receptors known to be modulated by environmental chemicals; importance in human hepatocyte functionality; and hepatotoxicity. […]

Compound	outcome	AC50
CC(C)(C)c1ccc(CSc2cnn(C(C)(C)C)c(=O)c2Cl)cc1	inactive	
C=CC1(C)OC(=O)N(c2cc(Cl)cc(Cl)c2)C1=O (stereo not given)	inactive	
CCNc1nc(Cl)nc(NC(C)C)n1	inactive	
CNC(=S)S	inactive	
C=CCC1=C(C)C(OC(=O)C2C(C=C(C)C)C2(C)C)CC1=O (stereo not given)	inactive	
CCCC1COC(Cn2cncn2)(c2ccc(Cl)cc2Cl)O1 (stereo not given)	inactive	
Fc1ccc(Oc2ccnc3cc(Cl)cc(Cl)c23)cc1		32.8 µM (active)
CN(C)C(=S)SSC(=S)N(C)C	inactive	
O=C(Nc1ccccc1)Nc1ccnc(Cl)c1	inactive	
N#Cc1cc(Br)c(O)c(Br)c1		15.3 µM (active)
COc1cnc(OC)n2nc(NS(=O)(=O)c3c(OCC(F)F)cccc3C(F)(F)F)nc12	inactive	
Cc1ccc(-c2c(Cl)nc(C#N)n2S(=O)(=O)N(C)C)cc1	inactive	
C#CCOS(=O)OC1CCCCC1Oc1ccc(C(C)(C)C)cc1 (stereo not given)		29.4 µM (active)
O=C(O)COc1nc(Cl)c(Cl)cc1Cl	inactive	
OC(c1ccc(Cl)cc1)(c1cncnc1)c1ccccc1Cl (stereo not given)		34.1 µM (active)
CO/C=C(/C(=O)OC)c1ccccc1Oc1cc(Oc2ccccc2C#N)ncn1	inactive	
C=CCC1=C(C)[C@@H](OC(=O)[C@@H]2[C@@H](C=C(C)C)C2(C)C)CC1=O	inactive	
CCCCC(CC)COC(=O)c1ccccc1C(=O)OCC(CC)CCCC (stereo not given)	inactive	
COC(=O)N(OC)c1ccccc1COc1ccn(-c2ccc(Cl)cc2)n1		12.1 µM (active)
N#CC(CCc1ccc(Cl)cc1)(Cn1cncn1)c1ccccc1 (stereo not given)	inactive	

Compound	outcome	AC50
Cc1c(F)c(F)c(COC(=O)C2C(/C=C(\Cl)C(F)(F)F)C2(C)C)c(F)c1F (stereo not given)		50 µM (active)
COc1ccc(C(c2ccc(OC)cc2)C(Cl)(Cl)Cl)cc1	inactive	
CCOP(=S)(OCC)SCn1c(=O)oc2cc(Cl)ccc21	inactive	
COC(=O)C=C(C)OP(=O)(OC)OC	inactive	
O=C(O)c1nc(Cl)ccc1Cl	inactive	
CS/C(C)=N/OC(=O)N(C)SN(C)C(=O)O/N=C(\C)SC	inactive	
CCOc1cc(Oc2ccc(C(F)(F)F)cc2Cl)ccc1[N+](=O)[O-]		10.5 µM (active)
CCOC(=O)CC(SP(=S)(OC)OC)C(=O)OCC (stereo not given)	inactive	
CON(C)C(=O)Nc1ccc(Cl)c(Cl)c1	inactive	
CCCCOC(=O)c1ccccc1C(=O)OCCCC	inactive	
CCCCNC(=O)n1c(NC(=O)OC)nc2ccccc21	inactive	
CC1=C(C(=O)Nc2ccccc2)SCCO1	inactive	
CCNc1nc(Cl)nc(NCC)n1	inactive	
CCc1nn(C)c(C(=O)NCc2ccc(C(C)(C)C)cc2)c1Cl		50 µM (active)
CCON=C(CC)C1=C(O)CC(c2c(C)cc(C)cc2C)CC1=O (stereo not given)	inactive	
COc1nc(NC(C)C)nc(NC(C)C)n1	inactive	
CC1COC(Cn2cncn2)(c2ccc(Oc3ccc(Cl)cc3)cc2Cl)O1 (stereo not given)	inactive	
CC(C)C1(C)N=C(c2nc3ccccc3cc2C(=O)O)NC1=O (stereo not given)	inactive	
COC(=O)c1ccccc1C(=O)OC	inactive	
COP(N)(=O)SC (stereo not given)	inactive	
